Many of the other results were omitted from the sample, so hits are more common in it than they were.
CD40 NFkB inh: CD40 pathway inhibition in BL2 cells; BL2 NF-kB luciferase reporter, CD40L-induced, 4 h; inhibition, % at 10 µM; 83,000 compounds, 0.94% hits;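 active = mean inhibition of at least 50% with a set share of replicates also reaching that level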;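 also: 0% = neutral control wells and 100% = IKK inhibitor VII at 50 µM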
Starred values were filed as active, the others as inactive; [ ] = dose if it differs, or a comment.

CCc1cnc(N2[C@H](C#N)[C@H](c3ccc(-c4cccc(F)c4)cc3)[C@H]2CO)s1 was read as CD40 NFkB inh 9[25 µM].
Screening N#C[C@@H]1[C@@H](c2ccc(C#Cc3ccccc3F)cc2)[C@H](CO)N1C(=O)C1CC1 returned CD40 NFkB inh -4[25 µM].
COCc1cc(=O)[nH]c(Nc2nc3ccccc3o2)n1 was read as CD40 NFkB inh 17.
For c1ccc(-c2nc(NCc3ccco3)c3ccccc3n2)nc1 the results were CD40 NFkB inh 53*.
For C[C@H](CO)N1C[C@H](C)[C@@H](CN(C)Cc2ccc(C(F)(F)F)cc2)Oc2ccc(NS(=O)(=O)c3ccc(Cl)cc3)cc2CC1=O the results were CD40 NFkB inh 52*.
For Cc1ccc(CC(=O)Nc2ncc([N+](=O)[O-])s2)cc1 the results were CD40 NFkB inh -47.
`Cc1nnc(NC(=O)c2cc3ccccc3o2)s1` gave CD40 NFkB inh -72.
`COc1cccc(S(=O)(=O)N(C)C[C@H]2OCc3ccccc3-c3c(n(C)c4ccccc34)C(=O)N([C@@H](C)CO)C[C@H]2C)c1` gave CD40 NFkB inh 61*[25 µM].
Screening CCc1cnc(N2[C@H](C#N)[C@H](c3ccc(C#Cc4ccccc4F)cc3)[C@@H]2CO)s1 returned CD40 NFkB inh 7[25 µM].
`Cc1sc2ncnc(SCC#N)c2c1C` gave CD40 NFkB inh 6.
For C[C@H]1CCCCO[C@H](CN(C)C(=O)Cc2ccccc2)[C@@H](C)CN([C@@H](C)CO)C(=O)c2cc(NS(C)(=O)=O)ccc2O1 the results were CD40 NFkB inh -20[25 µM].
COc1ccc(S(=O)(=O)Nc2ccc3c(c2)CC(=O)N([C@@H](C)CO)C[C@@H](C)[C@H](CN(C)S(=O)(=O)c2ccc(C)cc2)O3)cc1 was read as CD40 NFkB inh 14.
For CCOC(=O)C1(C)CCCN(C(=O)COc2ccccc2)C1 (stereo not given) the results were CD40 NFkB inh 3.
COC(=O)c1ccccc1NC1=C/C(=N\S(=O)(=O)c2cccs2)c2ccccc2C1=O was read as CD40 NFkB inh 33*.
`CCOC(=O)c1c(-c2ccc(C)o2)csc1NC(=O)CN1CCN(CC)CC1` gave CD40 NFkB inh -2.
CCC(=O)NC(c1ccccc1OC)c1ccc2cccnc2c1O (stereo not given) was read as CD40 NFkB inh 88*.
For N#C[C@H]1[C@@H](c2ccc(C#Cc3ccccc3F)cc2)[C@H](CO)N1C(=O)C1CCC1 the results were CD40 NFkB inh -1.
`O=C(C1CCCCC1)N1CC[C@H]2[C@H](CO)Nc3ccc(Br)cc3[C@H]21` gave CD40 NFkB inh 2.
For C/C=C/c1ccc(C2[C@H]3CNC[C@@H]2N3S(C)(=O)=O)cc1 (stereo not given in full) the results were CD40 NFkB inh -6[25 µM].
Screening O=C(CN1C(=O)C2CCCCC2C1=O)Nc1nc2ccc(F)cc2s1 (stereo not given) returned CD40 NFkB inh -5.
`Cc1nn(C2CCS(=O)(=O)C2)c(C)c1CN(C)C(=O)c1ccccc1` (stereo not given) gave CD40 NFkB inh 12.
Screening O=C(c1cccs1)N1CCN(c2nc3ccccc3s2)CC1 returned CD40 NFkB inh -19.
For COc1cc(N(C)C)ccc1C=c1c2ccccc2n2c1cc(-c1ccccc1)[n+]2C the results were CD40 NFkB inh 101*.
`O=C(NC1CCCCCC1)c1ccc(CN2CCOCC2)cc1` gave CD40 NFkB inh -27.
For Cc1csc(N=Cc2ccc([N+](=O)[O-])o2)n1 the results were CD40 NFkB inh 1.
`COc1ccc(S(=O)(=O)N2CC[C@@H]3[C@H]2c2cc(-c4ccccc4F)ccc2N[C@@H]3CO)cc1` gave CD40 NFkB inh -12[25 µM].
CN1CCN(CCc2ccc(Cl)c(Cl)c2)CC1 was read as CD40 NFkB inh -1[25 µM].
For CCOC(=O)c1c(-c2ccc(C)o2)csc1NC(=O)CN1CCCCC1 the results were CD40 NFkB inh 63*.
For C[C@@H]1CN([C@@H](C)CO)C(=O)c2c(c3ccccc3n2C)-c2ccccc2CO[C@@H]1CN(C)Cc1cccnc1 the results were CD40 NFkB inh 7[25 µM].
`C[C@@H]1CN([C@H](C)CO)C(=O)c2c(c3ccccc3n2C)-c2ccccc2CO[C@H]1CN(C)S(=O)(=O)c1ccc(Cl)cc1` gave CD40 NFkB inh 5.
`CC(C)NC(=O)N(C)C[C@@H]1Oc2ncccc2C(=O)N(C)C[C@@H]1C` gave CD40 NFkB inh -13.
N#C[C@H]1N[C@H](CO)[C@H]1c1ccc(C#Cc2ccc(F)cc2)cc1 was read as CD40 NFkB inh 4[25 µM].
`C[C@H](CO)N1C[C@H](C)[C@H](CN(C)Cc2cccc(F)c2)OCc2ccccc2-c2c(n(C)c3ccccc23)C1=O` gave CD40 NFkB inh 10.
c1ccc(-c2nc(NCCCn3ccnc3)c3ccccc3n2)cc1 was read as CD40 NFkB inh 18.
`CC(=O)c1cccc(NC(=O)c2c(-c3c(F)cccc3Cl)noc2C)c1` gave CD40 NFkB inh -3.
Screening Cc1cccc(S(=O)(=O)N2[C@@H]3c4cccc(=O)n4C[C@H]2[C@H](CO)[C@H]3C(=O)N(C)C)c1 returned CD40 NFkB inh -5[25 µM].
Cc1ccccc1-c1ccc([C@@H]2[C@H]3CN(S(C)(=O)=O)CC(=O)N3[C@H]2CO)cc1 was read as CD40 NFkB inh -11[25 µM].
For COc1ccc2c3c(n(C)c2c1)[C@@H](CO)N(C(=O)Nc1ccc(F)cc1)CC31CCN(C(=O)Nc2c(C)noc2C)CC1 the results were CD40 NFkB inh 18[25 µM].
Screening COc1ccc2c3c(n(C)c2c1)[C@H](CO)N(C(=O)CC1CC1)CC31CN(Cc2ccncc2)C1 returned CD40 NFkB inh -12[25 µM].
`CCCCC[C@H](O)/C=C/[C@@H]1[C@@H](C/C=C\CCCC(=O)OC)[C@@H](O)C[C@H]1O` gave CD40 NFkB inh 45*.
C[C@@H]1CN([C@@H](C)CO)C(=O)c2c(c3ccccc3n2C)-c2ccccc2CO[C@H]1CN(C)Cc1cccc(C(F)(F)F)c1 was read as CD40 NFkB inh 78*[25 µM].
Screening Oc1ccccc1-c1cc(-c2ccc3c(c2)OCCO3)n[nH]1 returned CD40 NFkB inh 54*.
For CCc1cc2c(COC(=O)c3cc(S(=O)(=O)N4CCOCC4)ccc3F)cc(=O)oc2cc1O the results were CD40 NFkB inh 51*.
For C[C@@H]1CN([C@H](C)CO)C(=O)c2cccc(NS(=O)(=O)c3ccc(Cl)cc3)c2O[C@@H]1CN(C)Cc1ccc(C(=O)Nc2ccccc2N)cc1 the results were CD40 NFkB inh active[25 µM].
COc1cccc(CNC(=O)[C@@H]2[C@@H](CO)[C@@H]3Cn4c(ccc(-c5cccnc5)c4=O)[C@H]2N3C(C)=O)c1 was read as CD40 NFkB inh -4[25 µM].
`O=C(c1ccc(F)cc1)N1CC[C@@H]2[C@H](CO)Nc3ccc(-c4ccccc4F)cc3[C@@H]21` gave CD40 NFkB inh -17[25 µM].

Screens: PubChem BioAssay, Broad Institute
